We go through 38 compounds from PubChem BioAssay (EPA / NIEHS).

In general, AC50 refers to the concentration giving half of the maximal activity seen.

Values joined by “and” are separate entries in the source; they are usually repeats but may differ in a detail not shown here. Equal entries are not always repeated. Some compounds were tested as several samples or in several runs, with calls that do not always agree. Active and inactive are the calls of the source. How the source made its calls: active means hit-call score of the fitted dose curve at least 0.9, where 1 is the maximum; inactive means score below 0.9.

Read-out in this assay: C-C motif chemokine 2 (Homo sapiens) (UniProt P13500)
Put plainly: BSK_KF3CT_MCP1: BioMAP Diversity Plus: KF3CT Assay for Monocyte Chemoattractant Protein 1 (MCP1/CCL2) Biomarker Activity (AID 2283073). The following applies: primary human keratinocytes with fibroblasts; actives raise or lower the signal. On the procedure: BSK_KF3CT is a cell-based, multiplexed-readout assay that uses keratinocytes and foreskin fibroblasts, a human skin primary cell co-culture, with measurements taken at 24 hours after chemical dosing in a 96-well plate.BSK_KF3CT_MCP1 is an assay component measured in the BSK_KF3CT assay. It measures MCP-1 antibody related to regulation of gene expression using ELISA technology.Data from the assay component BSK_KF3CT_MCP1 was analyzed into 1 assay endpoint. This assay endpoint, BSK_KF3CT_MCP1, was analyzed with bidirectional fitting relative to DMSO as the negative control and baseline of activity. Using a type of binding reporter, gain or loss-of-signal activity can be used to understand changes in the signaling as they relate to the gene CCL2. Furthermore, this assay endpoint can be referred to as a primary readout, because this assay has produced multiple assay endpoints where this one serves a signaling function. To generalize the intended target to other relatable targets, this assay endpoint is annotated to the cytokine intended target family, where the subfamily is chemotactic factor.
The levels of cell surface (or secreted, indicated by the prefix "s") biomarker endpoints were measured by ELISA. Overt cytotoxicity to cells in confluent adherent cultures (all systems other than the BT system) was assessed by measuring total protein levels using sulforhodamine B (SRB) staining in parallel cultures at the time of biomarker measurements, indicated as SRB endpoints. For proliferation assays for adherent cell types, individual cell types are cultured at sub-confluence and relative cell numbers quantified by SRB staining at time points optimized for each system (48 h: 3C and CASM3C systems; 72 h: BT and HDF3CGF systems; 96 h: SAg system). SRB was performed by staining cells with 0.1% SRB after fixation with 10% TCA and reading wells at 560 nm.Viability and proliferation of PBMC (T cells) was quantified by Alamar Blue reduction for the SAg and BT systems. For PBMC viability (referred to as PBMC Cytotoxicity within the assay endpoint names), cells were plated (75,000/well in a 96-well plate) and then chemical samples added for 1 h before addition of activators, SEB and TSST-1 (20 ng/mL final concentration each). Cells were incubated for 90 h. Then, Alamar Blue (20 uL/well) (Invitrogen, Cat DAL1100) was added for 6 h, and the plates were read with a fluorescence microplate reader at 546/580 nm (excitation/emission). For PBMC proliferation, cells were plated and activated as above but incubated for only 16 h prior to addition of Alamar Blue. Plates were read after 6 h.
On to `NCC(F)(F)C(F)(F)C(F)(F)C(F)(F)C(F)(F)C(F)(F)F`, for which the outcome was inactive.
In the case of `O=C1C=CC(=O)N1c1ccc(Cc2ccc(N3C(=O)C=CC3=O)cc2)cc1`, the AC50 is 1.99 µM (active).
On to `FC(F)(F)C(F)(F)C(F)(F)C(F)(F)C(F)(F)C(F)(F)CC[Si](Cl)(Cl)Cl`, for which the result was inactive.
The same measure, in the same setting: in the case of `O=S(=O)(Cl)C(F)(F)C(F)(F)C(F)(F)C(F)(F)C(F)(F)C(F)(F)C(F)(F)C(F)(F)F` it was “inactive”.
Same read-out and setting: in the case of `NC(=O)C(F)(F)C(F)(F)C(F)(F)F` it was “inactive”; in that of `COC(F)(C(F)F)C(F)(F)F` (stereo not given), “inactive”.
On to `C=CC(=O)OCC(F)(F)C(F)(F)C(F)(F)C(F)(F)C(F)(F)C(F)(F)C(F)(F)C(F)F`, for which the outcome was inactive and the AC50 is 30 µM (active).
Regarding `NC(=O)C(F)(F)C(F)(F)C(F)(F)C(F)F`, the outcome was inactive.
On to `C[C@]12CC[C@H]3C(=CCc4cc(O)ccc43)[C@@H]1CCC2=O`, for which the outcome was inactive.
As for `Cc1cc(O)c(C(C)(C)C)cc1C(C)(C)C`, the AC50 is 3.37 µM (active).
On to `NC(=O)C(F)(F)C(F)(F)C(F)(F)C(F)(F)C(N)=O`, for which the outcome was inactive.
On the same count and under the same terms, under `CC(C)(C)c1cc(CCC(=O)NCCCCCCNC(=O)CCc2cc(C(C)(C)C)c(O)c(C(C)(C)C)c2)cc(C(C)(C)C)c1O` stands “inactive”; under `C[Si](Cl)(Cl)CCC(F)(F)C(F)(F)C(F)(F)C(F)(F)C(F)(F)C(F)(F)F`, “inactive”; under `NCC(F)(F)C(F)(F)C(F)(F)C(F)(F)C(F)(F)C(F)(F)C(F)(F)C(F)(F)F`, “inactive”.
On to `CCN(CC)c1ccc(N=Nc2ccccc2)cc1`, for which the outcome was inactive.
On to `O=C(O)C(F)(F)C(F)(F)C(F)(F)C(F)(F)C(F)(F)C(F)(F)C(F)F`, for which the result was inactive.
Turning to `CCN(CC)c1ccc2c(c1)Oc1cc(N(CC)CC)ccc1C21OC(=O)c2ccccc21`, the outcome was inactive.
On to `CN(C(=O)C(F)(F)C(F)(F)C(F)(F)F)[Si](C)(C)C`, for which the outcome was inactive.
`Cc1ccc(O)c(-n2nc3ccccc3n2)c1`: the result was inactive.
Same read-out and setting: in the case of `O=C(O)C(F)(F)C(F)(F)C(F)(F)OC(F)(F)F` it was “inactive”.
Same read-out and setting: in the case of `Cc1cnccn1` it was “inactive”; in that of `O=C(O)C(F)(F)C(F)(F)C(F)(F)OC(F)(C(F)(F)F)C(F)(F)F`, “inactive”.
Still for that read-out and setting: under `O=S(=O)(O)CCC(F)(F)C(F)(F)C(F)(F)C(F)(F)F` stands “inactive”; under `OCC(O)CC(F)(F)C(F)(F)C(F)(F)C(F)(F)F` (stereo not given), “inactive”.
Take `CCN(CCO)S(=O)(=O)C(F)(F)C(F)(F)C(F)(F)C(F)(F)C(F)(F)C(F)(F)C(F)(F)C(F)(F)F`: the AC50 was 14.4 µM (active) and the result was inactive.
For `FC(F)(F)C(F)(F)C(F)(F)CC1CO1` (stereo not given), the result was inactive.
With `OCCCC(F)(F)C(F)(F)C(F)(F)C(F)(F)C(F)(F)C(F)(F)C(F)(F)C(F)(F)F`, the AC50 is 11 µM (active) and 8.31 µM (active).
For the compound `O=C(c1ccccc1)c1ccc(O)cc1O`, the outcome was inactive.
With `CC(C)CCCC(C)CCO` (stereo not given), the AC50 is 33.5 µM (active).
For the compound `OCC(O)CC(F)(F)C(F)(F)C(F)(F)C(F)(F)C(F)(F)C(F)(F)C(F)(F)C(F)(F)F` (stereo not given), the result was inactive.
Regarding `O=C=Nc1cccc2c(N=C=O)cccc12`, the result was inactive.
As to `CCOC(=O)CC(=O)C(F)(F)C(F)(F)F`, the outcome was inactive.
On the same count and under the same terms, under `CO[Si](C)(CCC(F)(F)C(F)(F)C(F)(F)C(F)(F)C(F)(F)C(F)(F)F)OC` stands “inactive”.
For `OCC(F)(F)C(F)(F)C(F)(F)C(F)(F)C(F)(F)C(F)(F)C(F)(F)C(F)(F)CO`, the AC50 was 50.8 µM (active) and 42.3 µM (active).
In the case of `Brc1nc2ccccc2s1`, the outcome was inactive.
Same read-out and setting: in the case of `C=CC(=O)OCCC(F)(F)C(F)(F)C(F)(F)C(F)(F)F` it was “inactive”; in that of `O=C=NCc1cccc(CN=C=O)c1`, “inactive”.
As for `OC(O)C(F)(F)C(F)(F)F`, the outcome was inactive.
